DAX1 inh-1 – DAX1 (NR0B1) inhibition, primary screen; HEK293T StAR-luciferase reporter, SF-1/DAX-1 repression relief; inhibition, % at 6.8 µM; 370,000 compounds, 1.1% hits; AID 652010;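 active = inhibition above the mean over all tested compounds plus 3 SD, cut at about 3.6% in these data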;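 note: 0% = DAX-1 cells with DMSO and 100% = cells lacking DAX-1 with DMSO; higher inhibition means more luminescence from relief of DAX-1 repression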
ssDAF12 agonist – S. stercoralis DAF-12 activation, primary screen. HEK293 ssDAF-12/GRIP1 lit1-tk-luc reporter, luminescence; % of 3 µM dafachronic acid response. activation, % at 6.8 µM. 370,000 compounds, 1% hits. AID 652126;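 active = activation above the mean over all tested compounds plus 3 SD, cut at about 0.9% in these data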;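 note: 0% = DMSO-only wells and 100% = 3 µM delta7-dafachronic acid wells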
hgDAF12 agonist – hgDAF-12 agonism, primary luciferase screen; HEK293 GAL4-hgDAF12 UAS-luciferase reporter, agonist luminescence; normalized to butyrate control; activation, % at 6.8 µM; 370,000 compounds, 1.8% hits;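 active = activation above a cutoff set at the mean of all screened compounds plus 3 SD, cut at about 10% in these data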;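 note: 0% = DMSO wells and 100% = sodium butyrate wells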
Wee1 stabilizer – human Wee1 degradation inhibition, primary screen; P30291; HeLa Luc-Wee1K328M stability, luciferase luminescence; 100% = proteasome inhibitor MG132 effect; reporter increase, % at 5 µM; 220,000 compounds, 1.2% hits;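 active = activation above the mean of all tested compounds plus 3 SD, set per screening run, cut at about 8.8% in these data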;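 note: cells exposed to compound for 20 h before luminescence read; 0% = DMSO alone and 100% = MG132 at 30 µM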
DAX1 inh-2 – inhibits human nuclear receptor DAX1. 340,000 compounds, 0.99% hits. inhibition, % at 6.75 µM. HEK293 Gal4-DAX1 luciferase reporter, luminescence;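 active = inhibition above the mean over all tested compounds plus 3 SD, cut at about 4.2% in these data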;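 note: 0% = DAX1-transfected cells with DMSO and 100% = empty-vector control cells with DMSO; inhibition shows as a rise in luminescence from relieved DAX1 repression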
Target sequence (P51843 207-470 limits assumed): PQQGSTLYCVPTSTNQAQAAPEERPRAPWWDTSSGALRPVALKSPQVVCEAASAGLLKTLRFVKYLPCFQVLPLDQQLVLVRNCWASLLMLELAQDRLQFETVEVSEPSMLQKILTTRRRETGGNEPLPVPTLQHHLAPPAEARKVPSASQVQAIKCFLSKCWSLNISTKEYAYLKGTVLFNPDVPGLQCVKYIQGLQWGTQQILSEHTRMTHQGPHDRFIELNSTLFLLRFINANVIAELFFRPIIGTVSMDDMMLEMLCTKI
hcDAF-12 act – activates DAF-12 receptor from parasite H. contortus | activation, % at 6.8 µM | 370,000 compounds, 1.4% hits | HEK293 hcDAF-12 lit1-tk-luc reporter, luminescence; 0% DMSO, 100% Δ7-dafachronic acid;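 active = activation above the mean of all tested compounds plus 3 SD, cut at about 5.5% in these data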;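 note: 100% = response to 3 µM Δ7-dafachronic acid high control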
hgDAF12 conf – confirmation of H. glycines DAF-12 agonists | shares compounds with hgDAF12 agonist | HEK293 GAL4-hgDAF12 luciferase reporter, agonist mode; percent of butyrate response | activation, % at 6.8 µM | 3,300 compounds, 80% hits | AID 743050;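 active = mean activation over triplicate wells above the hit cutoff derived from the earlier primary screen, cut at about 11% in these data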;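 note: 0% = DMSO low control and 100% = 2 mM sodium butyrate high control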
LXR ag 2 – counter-screen for DAF-12 agonists: agonists of human LXR-beta; HEK293 Gal4-LXR luciferase reporter, 24 h; 3,300 tested, under 10 active; activation, % at 6.8 µM; shares compounds with hgDAF12 agonist;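 active = mean activation of the triplicate above a set limit carried over from the primary screen, none filed active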
* hit, by the source's call; / = no result given. Hits are enriched below; roughly 4.6% of the tested compounds scored in any of these assays.

SMILES	DAX1 inh-1	ssDAF12 agonist	hgDAF12 agonist	Wee1 stabilizer	DAX1 inh-2	hcDAF-12 act	hgDAF12 conf	LXR ag 2
CN(C=O)c1cc([N+](=O)[O-])ccc1OCc1ccccc1	-0.8	-1.0	-2.0	/	1.3	0.4	/	/
COC(=O)C[C@H]1CC[C@@H](NC(=O)c2ccncc2)[C@@H](CO)O1	0.5	-1.0	1.1	/	/	-1.4	/	/
CCOC1=C2[C@@H](CN(S(=O)(=O)c3ccc(C)cc3)[C@H]2c2ccccc2)[C@H]2C(=O)N(Cc3ccccc3)C(=O)[C@H]2C1	0.1	-0.5	3.5	/	/	0.8	/	/
Cc1ccc(Nc2cc(-n3cccn3)ncn2)c(C)c1	3.1	-0.7	15.2*	5.4	2.9	-0.9	11.5*	0.6
NC(N)=Nc1nc(C2COc3ccccc3O2)cs1 (centres undefined)	1.9	0.3	13.6*	5.7	0.2	5.5	17.5*	0.8
CCOC(=O)C1[C@H]2C(=O)N(C(C)c3ccc(OC)cc3)C[C@]23C=C[C@H]1O3 (some centres undefined)	0.3	-0.9	-0.7	-1.9	0.0	-0.1	/	/
Cc1cccnc1NC(=O)Nc1ccccc1	1.1	-0.5	4.8	2.7	3.6	1.9	/	/
Cc1ccc(S(=O)(=O)N2CC(O)CC2C(=O)OCC(=O)Nc2ccc([N+](=O)[O-])cc2C(F)(F)F)cc1C (centres undefined)	-3.0	-1.1	-0.8	/	1.1	0.2	/	/
CCC(C)c1ccc(OCc2ccc(C(=O)OC)o2)cc1 (centres undefined)	3.2	1.0*	15.2*	-1.1	3.8	4.5	17.8*	0.7
COc1cc(OC)c(C(=O)NCC(c2cccs2)N(C)C)cc1OC (centres undefined)	/	/	/	-3.6	-0.5	/	/	/
Cc1cnc(NC(=O)c2cncc(Br)c2)s1	2.2	0.3	18.7*	-2.2	3.2	1.7	15.5*	0.8
Cc1cccc(N2CCN(c3nnc(C(F)(F)F)s3)CC2)c1	-0.2	-2.1	1.8	0.3	0.5	-2.6	/	/
C/C(=N\NC(=O)c1nn(C)c(C)c1Br)c1cccc(NC(=O)c2ccc(F)cc2)c1	4.1*	0.1	16.7*	1.4	2.6	5.0	4.6	0.2
COc1cc(NS(=O)(=O)c2ccc(NC(=O)COc3ccccc3C)cc2)nc(OC)n1	1.2	-0.3	1.4	-1.6	0.2	-1.2	/	/
CCOC(=O)N1CCC(NC(=O)c2cc3ccccn3n2)CC1	0.5	-1.7	15.8*	-1.9	-0.3	-0.5	-0.6	0.0
Cc1nc2sc(-c3ccccc3)nn2c(=O)c1Br	3.4	-0.6	16.5*	3.7	0.5	4.1	17.1*	0.8
CCc1ccc(NC(=O)C(=O)N/N=C(\C)CC(=O)Nc2ccc(OC)cc2)cc1	-0.1	-0.9	-0.1	0.9	1.3	4.7	/	/
O=C(O)CC1=C(Nc2ccccc2)C(=O)N(c2ccccc2)C1c1ccc(F)cc1 (centres undefined)	1.7	-0.8	18.3*	4.1	0.3	2.8	10.9*	0.4
Cc1ccc(N=c2oc3cc(O)ccc3cc2C(N)=O)cc1	1.6	-0.7	17.7*	-2.8	0.0	4.8	5.5	0.3
Cc1ccccc1OCc1nc2ccccc2[nH]1	3.6	-0.1	19.1*	2.2	2.3	1.7	17.4*	0.7
COc1ccc(NC(C)=O)cc1S(=O)(=O)N1CCN(Cc2cccs2)CC1	2.2	-1.5	1.9	/	0.2	-2.9	/	/
Cc1ccc2nc(-c3ccc(N4C(=N)SC5CS(=O)(=O)CC54)cc3)sc2c1 (centres undefined)	1.3	-0.1	13.8*	2.3	0.6	1.6	12.8*	0.4
Cc1cccc2c1NC(=O)C2=O	0.9	-0.6	-0.7	/	0.2	0.8	/	/
CCOc1ccc(CCNC(=O)COC(=O)c2ccc[nH]c2=O)cc1OCC	-0.4	-1.1	-0.1	/	-0.3	-0.4	/	/
COc1ccccc1/C=C/C=N/Nc1cccc(C(=O)O)c1	2.6	1.6*	15.2*	/	-1.4	4.2	22.2*	1.1
C/C(CC(=O)Nc1c(C)cc(C)cc1C)=N\NC(=O)OC(C)(C)C	1.3	-0.3	13.4*	-1.4	3.2	0.9	0.7	0.0
